Results taken from PubChem BioAssay AID1511 (Johns Hopkins Ion Channel Center, 2009).
Screen size: about 310,000 compounds; about 1,600 (0.52%) were called active. This is one part of a sample in which actives are shown more often than they occur. A number with no mark means an inactive call.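 Rule for the calls: active = activation above the mean of controls blocked by dofetilide plus 5 SD; inactive = the rest.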

The compounds below were run against Voltage-gated inwardly rectifying potassium channel KCNH2 (Homo sapiens) (UniProt Q12809) (assay: hERG rescue from dofetilide block, primary screen, cell-based, CHO-hERG, FluxOR thallium flux, dofetilide IC70 (AID 1511;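 note: thallium influx through hERG after potassium depolarization seen as dye fluorescence rise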)). Conditions: dofetilide IC70 present, at 10 µM, hits give high values.
Sequence of Voltage-gated inwardly rectifying potassium channel KCNH2 (Homo sapiens) (Q12809 whole entry, looked up): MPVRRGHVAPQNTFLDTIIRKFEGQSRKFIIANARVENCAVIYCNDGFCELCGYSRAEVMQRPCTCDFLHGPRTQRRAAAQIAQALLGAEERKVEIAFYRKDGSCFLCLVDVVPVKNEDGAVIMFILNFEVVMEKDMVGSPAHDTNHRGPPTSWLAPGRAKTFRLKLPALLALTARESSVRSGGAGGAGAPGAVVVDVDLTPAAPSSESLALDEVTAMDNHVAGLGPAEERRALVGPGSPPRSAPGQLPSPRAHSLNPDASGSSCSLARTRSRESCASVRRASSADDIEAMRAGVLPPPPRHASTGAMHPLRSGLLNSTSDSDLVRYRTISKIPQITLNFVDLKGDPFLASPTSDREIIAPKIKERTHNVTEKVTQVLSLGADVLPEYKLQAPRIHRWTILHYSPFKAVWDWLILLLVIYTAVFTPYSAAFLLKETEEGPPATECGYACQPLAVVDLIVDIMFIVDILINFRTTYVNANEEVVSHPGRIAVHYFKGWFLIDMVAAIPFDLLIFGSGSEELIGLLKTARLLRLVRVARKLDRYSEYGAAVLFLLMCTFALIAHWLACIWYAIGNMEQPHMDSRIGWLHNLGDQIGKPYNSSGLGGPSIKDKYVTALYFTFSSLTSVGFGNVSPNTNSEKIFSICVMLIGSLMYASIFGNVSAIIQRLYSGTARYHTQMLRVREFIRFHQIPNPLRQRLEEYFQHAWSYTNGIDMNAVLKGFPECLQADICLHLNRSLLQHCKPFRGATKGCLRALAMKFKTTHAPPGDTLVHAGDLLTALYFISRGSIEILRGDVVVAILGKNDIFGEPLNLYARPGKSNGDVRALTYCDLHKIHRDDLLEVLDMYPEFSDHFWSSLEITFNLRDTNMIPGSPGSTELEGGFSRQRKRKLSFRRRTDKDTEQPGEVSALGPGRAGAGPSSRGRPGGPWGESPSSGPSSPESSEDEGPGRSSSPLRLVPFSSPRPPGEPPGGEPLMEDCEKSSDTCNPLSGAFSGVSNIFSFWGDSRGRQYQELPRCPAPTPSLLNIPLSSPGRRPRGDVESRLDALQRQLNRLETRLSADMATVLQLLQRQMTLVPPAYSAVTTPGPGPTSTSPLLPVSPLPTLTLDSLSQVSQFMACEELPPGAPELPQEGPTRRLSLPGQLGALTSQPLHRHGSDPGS

| SMILES | activation (rescue from dofetilide block), less the hit threshold |
| --- | --- |
| COc1cc(NS(=O)(=O)c2ccc3ccccc3c2)c2ncccc2c1 | 5.48% (active) |
| N#CC1=C(N)N(c2ccc(F)cc2)C(=O)C1 | 3.49% |
| CCOC(=O)C(=CNc1cccc(C)n1)C(=O)OCC | 5.91% (active) |
| COCCCNC(=O)/C(C#N)=C/c1c(N2CCCCCC2)nc2ccccn2c1=O | -4.19% |
| S=c1ccc2ccccc2[nH]1 | -11.4% |
| CC(C)c1ccc(S(=O)(=O)NC2CCCC2)cc1 | -6% |
| COC(=O)C(C)N=Cc1ccccc1 (centres undefined) | -14% |
| Cc1cc(C)c2c(n1)sc1c(=O)n(-c3ccccc3)c(=O)[nH]c12 | -5.76% |
| O=C1CCN(CCCc2ccccc2)CCN1CCO | 5.3% (active) |
| Cc1ccc(NC(=O)c2cc([N+](=O)[O-])ccc2Cl)c(O)c1 | -3.14% |
| CC1(C)Cc2c(sc(NC(=O)C(=O)N3CCOCC3)c2C#N)CO1 | -11.7% |
| COc1cccc(CNCc2ccc3c(c2)OCO3)c1 | -1.37% |
| Nc1nnnn1/N=C/c1cccc(Br)c1 | -0.31% |
| O=C(COC(=O)c1ccccc1NC(=O)c1ccco1)Nc1ccc2c(c1)OC(F)(F)O2 | -13.6% |
| Cc1ccc(C(=O)NC(=S)Nc2ccccc2C)cc1 | -5.4% |
| O=C1Nc2cc(Cl)c(Cl)cc2N(O)N1c1ccccc1Cl | -11.3% |
| CCCCNC(=O)CCn1c(=S)[nH]c2cc3c(cc2c1=O)OCO3 | -6.01% |
| COc1ccc(/C=C2\SC(=N)N(c3ccc(F)cc3)C2=O)cc1 | -2.33% |
| Cc1ccc2nc(-c3ccccn3)cc(C(=O)Nc3ccc4c(c3)OCO4)c2c1 | -4.32% |
| COc1ccc(CN2CC[C@H]3C=CC[C@@H](C(=O)N4CCOCC4)[C@H]3C2=O)cc1OC | 5.8% (active) |
| COc1cc(S(=O)(=O)N2CCOCC2)ccc1NC(=O)COc1ccc(N(C)S(=O)(=O)c2ccc(C)cc2)cc1 | -22.3% |
| Oc1ccc(N=Nc2nccs2)c(O)c1 | -0.07% |
| O=C(CCl)Nc1cccc(CP(=O)(c2ccccc2)c2ccccc2)c1 | -8.43% |
| C[N+](C)(C)CCNC(=O)c1c(O)c2c([nH]c1=O)CCCC2 | 4.89% (active) |
| Cc1ccc(S(=O)(=O)N(C)CC(=O)OCC(=O)N2CC(=O)Nc3ccccc32)cc1 | -8.2% |

| SMILES | activation (rescue from dofetilide block), less the hit threshold |
| --- | --- |
| Cc1nc(-c2ccc(Cl)cc2)sc1C(=O)NN | -10.7% |
| Cn1c(SCC(=O)N2CCCC2)nnc1-c1ccc2c(c1)OCO2 | -8.24% |
| O=C(COC(=O)c1cc(S(=O)(=O)N2CCCCC2)ccc1Cl)NCc1ccco1 | -13.9% |
| O=C(NCC1CC1)c1onc(CSc2ccccc2)c1C(=O)NCC1CC1 | -9.81% |
| CN(c1ccccc1)S(=O)(=O)c1ccc(Cl)c(C(=O)OCC(=O)N2CCOCC2)c1 | 4.51% |
| Cc1ccc2c(c1)N(S(=O)(=O)c1cc(-c3cc(C)no3)ccc1C)CCO2 | -7.78% |
| Cc1cc(Br)ccc1NC(=S)NC1CCCC1 | -9.68% |
| Cc1ccc2nc(-c3ccncc3)cc(C(=O)Nc3ccncc3)c2c1 | -6.13% |
| O=C(NNC(=S)NC1CCCCC1)c1ccccc1Cl | -19.3% |
| CCOC(=O)C1CCN(C(=O)COc2cccc3ccccc23)CC1 | -10.3% |
| COc1ccc(CC(=O)N2N=C(C)CC2(O)C(F)(F)F)cc1 (centres undefined) | -4.8% |
| COc1ccc(C2(O)C(=O)Nc3ccccc32)cc1 (centres undefined) | 4.63% (active) |
| O=C(O)c1ccc(Cn2c(=S)[nH]c3cc(Cl)ccc3c2=O)cc1 | -3.87% |
| CCOc1cc(/C=N/Nc2cc(C)nc3ccc(C)cc23)ccc1O | -14.3% |
| Cc1cccc(S(=O)(=O)N2CN(CC3CCCO3)c3nc4ccccc4nc32)c1 (centres undefined) | -10.3% |
| CC(C)C(=O)Nc1nnc(Sc2ccc(N(C)C)cc2)s1 | -6.31% |
| Cc1ccc(NS(=O)(=O)c2ccc(C)c(NC(=O)COc3ccc4ccccc4c3)c2)c(C)c1 | -12.4% |
| CCOc1ccc2nc(/N=C/c3nc(-c4ccccc4)oc3O)sc2c1 | 17.1% (active) |
| Cc1ccc(N(CC(=O)Nc2cc(C)cc(C)c2)S(=O)(=O)c2cccc3nonc23)cc1 | 4.86% (active) |
| COc1ccc(CCNC(=O)NS(=O)(=O)c2ccc(C)cc2)cc1OC | 0.48% |
| Cc1ccc(S(=O)(=O)c2c[nH]c3ccc(C)cc3c2=O)cc1 | -9.36% |
| Cn1c(CC(=O)Nc2ccc(F)cc2)nnc1SCC(=O)NC1CCCCC1 | -1.47% |
| CCC1(C)Cc2c(sc3nc4n(c(=O)c23)CCCS4)CO1 (centres undefined) | -3.92% |
| O=C(CN(CC1CCCO1)C(=O)CNS(=O)(=O)c1ccc(F)cc1)NCc1ccco1 (centres undefined) | 4.78% (active) |
